Test results from PMC4336329 (PLoS ONE, 2015).
The whole screen tested about 310,000 compounds, of which about 14,000 (4.5%) showed an effect of 50% or more. Effects have a minus sign here. This is one part of a sample in which strong results are shown more often than they occur.

Molecular target: human ether-à-go-go-related gene (hERG) potassium channel (human, UniProt Q12809)
Assay: primary screen, population patch clamp on CHO cells stably expressing hERG; higher = less effect of the substance
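Note: peak tail current of the secondary pulse compared with the same well before compound.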

Chain of human ether-à-go-go-related gene (hERG) potassium channel (Q12809 whole entry, looked up): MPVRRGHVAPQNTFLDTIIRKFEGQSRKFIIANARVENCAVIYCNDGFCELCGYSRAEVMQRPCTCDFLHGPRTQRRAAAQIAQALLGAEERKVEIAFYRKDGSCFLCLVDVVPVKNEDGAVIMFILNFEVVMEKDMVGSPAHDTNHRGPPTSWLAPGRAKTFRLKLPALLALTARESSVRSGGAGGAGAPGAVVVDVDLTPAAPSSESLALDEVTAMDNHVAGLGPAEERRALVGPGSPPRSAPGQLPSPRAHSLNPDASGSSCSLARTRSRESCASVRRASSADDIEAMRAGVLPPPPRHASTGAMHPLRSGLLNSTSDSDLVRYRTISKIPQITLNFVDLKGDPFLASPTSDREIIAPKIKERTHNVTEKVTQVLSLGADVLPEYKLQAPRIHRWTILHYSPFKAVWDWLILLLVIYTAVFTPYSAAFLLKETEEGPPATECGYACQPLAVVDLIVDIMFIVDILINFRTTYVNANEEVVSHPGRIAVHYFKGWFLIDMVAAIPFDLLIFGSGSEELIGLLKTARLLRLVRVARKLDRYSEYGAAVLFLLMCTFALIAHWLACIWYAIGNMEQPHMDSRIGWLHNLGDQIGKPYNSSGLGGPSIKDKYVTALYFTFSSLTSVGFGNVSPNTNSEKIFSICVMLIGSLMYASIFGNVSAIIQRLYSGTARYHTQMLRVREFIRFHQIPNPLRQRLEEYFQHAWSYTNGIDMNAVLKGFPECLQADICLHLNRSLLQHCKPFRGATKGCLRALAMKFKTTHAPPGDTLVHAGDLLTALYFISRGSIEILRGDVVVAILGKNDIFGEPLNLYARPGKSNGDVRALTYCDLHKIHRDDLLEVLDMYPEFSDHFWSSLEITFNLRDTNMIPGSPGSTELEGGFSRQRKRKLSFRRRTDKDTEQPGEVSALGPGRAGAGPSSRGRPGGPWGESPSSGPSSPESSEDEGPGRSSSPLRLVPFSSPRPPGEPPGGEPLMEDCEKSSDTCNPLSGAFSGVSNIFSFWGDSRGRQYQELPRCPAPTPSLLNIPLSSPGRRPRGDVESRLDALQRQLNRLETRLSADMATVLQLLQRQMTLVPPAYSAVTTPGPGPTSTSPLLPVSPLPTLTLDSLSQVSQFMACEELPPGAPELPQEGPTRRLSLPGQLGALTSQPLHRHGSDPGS

Row | Compound | hERG current change (%, negative = inhibition) at 10uM
1 | CC(=O)c1cc(CN2CCN(CC=C(C)C)C(CCO)C2)cs1 (stereo not drawn) | 16.3%
2 | NC(=O)CC(NC(=O)c1cccc(Br)c1)c1ccc(NC2CCN(Cc3ccccc3)CC2)c([N+](=O)[O-])c1 (stereo not drawn) | 6.8%
3 | Cc1cc(C)cc(NC(=O)c2cc(C)nn2C)c1 | 0.0741%
4 | O=c1c2ccccc2[nH]c(=S)n1CCCN1CCN(c2ccccc2)CC1 | -19.7%
5 | CCOC(=O)CC(=O)CSc1ccc2nnc(-c3ccccc3)n2n1 | -71.7%
6 | CCOC(=O)c1ccccc1NC(=O)COC(=O)C1CCCC1 | -2.49%
7 | CC(=O)C[C@H]1c2cc(C(F)(F)F)ccc2S(=O)(=O)N1C1CCCC1 | -12.1%
8 | COCCn1c(SCC(=O)Nc2cc(C)on2)nc2c(c1=O)SC(C)C2 (stereo not drawn) | 10.5%
9 | CN(C)CCNc1nc2c(c(=O)[nH]c(=O)n2C)n1CC(O)COc1ccc(Cl)cc1Cl (stereo not drawn) | -55%
10 | CCOC(=O)CCNC(=O)N1CCCC(C(=O)c2cccc(OC(C)C)c2)C1 (stereo not drawn) | -10.3%
11 | COc1ccc(C(=O)CN2CCN(c3cc(C)nc4ccccc34)CC2)cc1 | -68.8%
12 | COc1ccc(-c2cc(C(=O)N3CCN(C(=O)c4ccco4)CC3)[nH]n2)cc1 | -31.6%
13 | C=CCn1c(SCC(=O)NCc2ccco2)nc2sc(C)c(C)c2c1=O | 3.62%
14 | NC1=NC(=O)/C(=C\c2cccs2)S1 | 8.6%
15 | COc1cccc(CNC(=O)CCC2CCCN(c3cc(C)nc(N(C)C)n3)C2)c1 (stereo not drawn) | -62.4%
16 | C=CCC(=O)NC1CC(C)(C)Cc2c1cnn2-c1ccc(C)cc1 (stereo not drawn) | -69.7%
17 | COc1cccc(/C=C/C(=O)OCC(=O)Nc2ccc(Cl)cn2)c1 | 28.1%
18 | Cc1cc(Br)c(S(=O)(=O)NCCN2CCOCC2)cc1C | 7.8%
19 | COCCN(C(=O)c1ccccc1)c1nc(-c2ccc(OC)cc2)cs1 | 28.5%
20 | O=S(=O)(c1ccc(Cl)cc1)c1nc(-c2ccco2)oc1N1CCOCC1 | -55.4%
21 | Cc1ccc2sc(N3CCN(CCNC(=O)c4ccco4)CC3)nc2c1C.Cl | -58.2%
22 | Cc1cc(C)c(C)c(S(=O)(=O)NCC(=O)N2CCCC2)c1C | 7.49%
23 | O=C(CN(Cc1ccco1)C(=O)Cn1nnc(-c2cccs2)n1)NCC1CCCO1 (stereo not drawn) | 6.63%
24 | COC(=O)C1=CN(c2cc(C)cc(C)c2)C=C(C(=O)OC)C1c1ccc(OC)c(O)c1 | 10.9%
25 | Cn1c(Cc2cccs2)nnc1SCC(=O)Nc1ccccc1F | 1.93%
26 | O=C(/C=C/c1ccccc1[N+](=O)[O-])NCC1CCCO1 (stereo not drawn) | -3.47%
27 | Cc1ccc(-c2nn3c(C)nnc3c3ccccc23)cc1S(=O)(=O)NC(C)c1ccccc1 (stereo not drawn) | -50.8%

Row | Compound | hERG current change (%, negative = inhibition) at 10uM
28 | C=CCN1C=C2C(=O)C(C)(OC(=O)C3CCCC3)C(=O)C=C2C=C1c1ccsc1 (stereo not drawn) | -19.4%
29 | COc1ccc(-n2c(-c3ccccc3[N+](=O)[O-])nc3ccccc3c2=O)cc1 | -68.7%
30 | N=c1c2c(ncn1Cc1ccco1)Oc1c(ccc3ccccc13)C2c1ccccc1 (stereo not drawn) | -26.5%
31 | Cc1cc(/C=N/O)c(C)n1-c1ccc(Br)cc1 | -34.2%
32 | CC1=C(C(=O)NC2CC(C)(C)Cc3c2cnn3-c2cccc(F)c2)OCCO1 (stereo not drawn) | -43.5%
33 | CCCCCCCCN[C@H](C)[C@@H](O)c1ccc(SC(C)C)cc1 | -67.4%
34 | COc1ccc(C(=O)Nc2ccc(Cl)cc2C(=O)NCc2ccco2)cc1 | -0.702%
35 | CCOCCn1c(SCc2ccc(F)cc2)nc2c1c(=O)[nH]c(=O)n2C | -19.5%
36 | CSc1ccc(/C=N/n2c(C3CCCCC3)n[nH]c2=S)cc1 | 21.9%
37 | CC(C)C[C@@H](CO)N1CCN(Cc2ccccc2)CCC1=O | 6.02%
38 | O=C(O)c1ccc(COc2ccccc2[N+](=O)[O-])o1 | 14.8%
39 | COC(=O)c1ccc(C)c(NC(=O)C(CCSC)NC(=O)c2cc(OC)c(OC)c(OC)c2)c1 (stereo not drawn) | 13.6%
40 | CCOC(=O)N1CCC(Nc2c(NCCCN(CC)Cc3ccccc3)c(=O)c2=O)CC1 | 6.06%
41 | O=[N+]([O-])c1ccc(O)c(Nc2c([N+](=O)[O-])ccc3nonc23)c1 | 16%
42 | CCc1ccc(NC2=NC(C(=O)NC3CCCCC3)CC(=O)N2)cc1 (stereo not drawn) | 14.9%
43 | O=C(Nc1ccc(N2CCOCC2)cc1)c1ccc(-c2ccccc2[N+](=O)[O-])o1 | 15.9%
44 | CCOC(=O)Cn1c(=O)c2c(nc3n2CCCCN3c2ccc(OCC)cc2)n(C)c1=O | -41.4%
45 | CN(Cc1ccco1)C(=O)c1ccc(OC2CCN(Cc3ccccn3)CC2)cc1 | -6.63%
46 | CCOC(=O)C(O)(c1ccc(NC(=O)c2ccc(Cl)c(Cl)c2)cc1)C(F)(F)F (stereo not drawn) | -4.61%
47 | COc1cc2c(cc1OC)CN(C(=O)COc1ccc(C)c(C)c1)CC2 | -11.9%
48 | CC1CCN(c2cc(N3CCC(C)CC3)c([N+](=O)[O-])cc2/C=C(\C#N)c2nn(-c3ccccc3)c(N)c2C#N)CC1 | -10.2%
49 | Cc1ccc(C)c(NC(=O)c2ccc3c(=O)n4c(nc3c2)CCC4)c1 | -25.9%
50 | CC(C)C(=O)Nc1nc(-c2ccc([N+](=O)[O-])cc2)cs1 | 7.04%
51 | CCN(CC)S(=O)(=O)c1cc(NC(=O)CSc2nc3c(cc2C#N)C(=O)CC(C)(C)C3)ccc1C | 4.51%
52 | O=C(CN1CCN(S(=O)(=O)N2CCCCC2)CC1)Nc1ccc(Br)cc1 | -78.2%
53 | CC(C)C[C@H](NC(=O)C1CC(=O)N(c2ccc3c(c2)OCO3)C1)C(=O)NC1CCCC1 (stereo partly drawn) | -0.704%
54 | CC(CCc1ccccc1)NCc1cccc2ccccc12.O=C(O)C(=O)O (stereo not drawn) | -60.9%
